This is an account of results in the supplement of paper PMC11417369.

Whole data set: some 25,000 sequences, median “ln(normalized median fluorescence intensity)” near 6.7, cut for the highest 2% near 10. The sample holds the highest values, similar sequences and a random draw of the others, so the mix is not that of the screen.

The assay concerns PfHDP1 homeodomain (GST-tagged). Nature of the assay: gcPBM binding intensity (ln(normalized median fluorescence intensity)); higher = stronger DNA binding. A digest of the protocol: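 The binding buffer was 1× PBS containing 1% milk, 0.2 mg/ml BSA, 0.5% salmon testes DNA and 0.03% Triton X-100. In it, GST-tagged P. falciparum DNA-binding domains expressed in E. coli were applied for 1 h to an Agilent 4 × 180k array of primer-extended double-stranded 36-bp intergenic genomic probes plus negative controls. Binding intensity, read with Alexa488 anti-GST antibody and a 488 nm scan, is the highest Masliner-normalised natural-log median intensity across replicate spots of either probe orientation.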
As for “GGGTTTTTAAAATGTAGTACATATGTAAACATCAAA [XGTACX_site1262]”, the “gcPBM binding intensity (ln)” value came to 6.7.
The figure for “TTGATGTATACAATGTAGATTATTTAATATTTCAAT [GTGCAC_negctrl_site203]” is 6.12.
The figure for “CTATAATATTAGTGCACACACAAAAATGTACTAAAC [CACACA_site6442]” is 10.6; for “TTTTTCATAAGAAGCACACAAAAAATGATAGAGAAT [CACACA_site1417]” it is 7.39; for “ATTATATATATGTGCACACAAAAGATATATATATAT [CACACA_site5205]” it is 11.1.
Consider “TATATAACATATGGGACACACATGCAACTGTTATAT [CACACA_site3792]”, for which the “gcPBM binding intensity (ln)” value is 6.89.
The figure for “AACGATATCTGTACTACACACATTATGTCATCCTAT [CACACA_site5374]” is 6.81; for “ATTTTTGTAATTATTTGTACACATTTATTTATGTGT [XGTACX_site1864]” it is 6.76; for “CATACATACATACATACACACACATATATATATATA [CACACA_site8593]” it is 9.27.
The figure for “ATATAAACACTGAATGCATGCACATATATATATATA [TGCATGCA_site940]” is 9.37; for “ACCACATTTTTTTTTGCATGTTGTTTAAAAAAAGGC [TGCATGCA_site137]” it is 6.74.
In the case of “TATATGTAATATTATACATGCATACATAATATATAT [TGCATGCA_site558]”, the “gcPBM binding intensity (ln)” value came to 6.52.
Next, “TTCCTTTAACCCTGCACACATACATACATTTATATG [CACACA_site3953]”: 8.51.
The figure for “ATATATATATATTGCACACATATAAATATATATATT [CACACA_site807]” is 10.6.
Next, “CACACGCACGAACACACACACACACGCGCACATATA [CACACA_site6304]”: 8.54; “AACGGGTAATGCACAAAAAAAAAAAAATAAAATAAA [TGCATGCA_negctrl_site474]”: 10.9.
Turning to “TTTTCTATGCTAAACACACTCATTGTTACAAGTTTT [CACACA_site5531]”, the “gcPBM binding intensity (ln)” value came out at 6.78.
Consider “ATTTTACATATTTGCACACATATATTTATATACATA [CACACA_site854]”, for which the “gcPBM binding intensity (ln)” value turned out to be 10.6.
In the case of “TTATATTTTACAAATGCACACATAATTTTTTTTTTT [CACACA_site8890]”, the “gcPBM binding intensity (ln)” value came out at 9.76.
The figure for “TTACAAGTAAAAGGTACACACATTATAAATACAAAT [CACACA_site4752]” is 6.93; for “TATGCACCCAGACACACACACACAACTAAAAAATAA [CACACA_site2567]” it is 8.1.
For the sequence “TTCCAAAAAATTATTACACACATATGAGCACATATA [CACACA_site4543]”, the “gcPBM binding intensity (ln)” value came out at 9.16.
For “TAAATGCACATATACACACACCCAATTTTAAGTTTT [CACACA_site7428]”, the “gcPBM binding intensity (ln)” value worked out at 11.1.
The figure for CATTATATGATTTATGTGCACATTCATTTATTTTAA is 10.8.
The figure for AATTAATGGCTAAAGGTGCACAATATATATATTACA is 9.84.
Take “ATTTATATGAAAATATGTACTTATATAAATTTATTT [XGTACX_site53]”: the “gcPBM binding intensity (ln)” value stood at 6.23.
The figure for “ACATTAACATTGTTGGTGCAAAATTAATATGTTTTT [GTGCAC_site9673]” is 10.7; for “TATATGAAATATTATGCACACAATATATAATATGAT [CACACA_site936]” it is 10.2.
As to “ATATATAAACTGAAGGGTACAATGAAAAAAGAACTT [XGTACX_site7219]”, the “gcPBM binding intensity (ln)” value stood at 6.81.
With “ATTTTTTTTTTTATGTGTACATATATTTTTTTAATT [XGTACX_site7921]”, the “gcPBM binding intensity (ln)” value is 7.04.
The figure for “GAGTGAAATATGCAAACACACACGAGAAAAATGTAT [CACACA_site3196]” is 7.15.
The figure for “TAATATACTTAATACACACACGAATATTTATAAATA [CACACA_site6675]” is 6.97; for “TATTATTTACTTATTGCACACATATAAAATATATTT [CACACA_site9017]” it is 10.2.
Take “TATCCTTATATTTGCACACACACACTAGAAAATGAA [CACACA_site4714]”: the “gcPBM binding intensity (ln)” value turned out to be 10.7.
Consider “TTTTTTTTTTTTTTTGCACACATTTTAATTATTTTT [CACACA_site341]”, for which the “gcPBM binding intensity (ln)” value was 9.27.
Next, “TATATTGCAAAAAGTACACACATAAATAAATACATA [CACACA_site6589]”: 9.04; “TATATATATATAAGATGTACCCTTTGAAATAATAAT [XGTACX_site7215]”: 8.66; “TAAAATATATTTTTCTGTACACAAAAATATATTAAA [XGTACX_site2813]”: 6.24.
Next, “TGTTATTACTTTATATCATCTTAAAATAAGCATATT [CACACA_negctrl_site1501]”: 6.26; “AAAATGTATTCTCTCATGCACACTTTCTTTAAGGGA [CACACA_site2196]”: 8.5.
Next, “TTTTTTTTTCTGTATACACACAAAATTTATTTTTTA [CACACA_site2873]”: 6.68.
Consider “TTTTGTACATCTTTTGCACACGTAATGTTATTATAA [CACACA_site1259]”, for which the “gcPBM binding intensity (ln)” value was 10.6.
Next, “AAAAAAGAATTGTGCACACACAAAAAATGTTCATAA [CACACA_site1103]”: 10.3; “ATTGGGTACAAATACACACACATATAAATATTAATA [CACACA_site7173]”: 6.68; “AATATATTTGTGTATGTGCGCAGTGTGTAATTTATT [GTGCAC_site9765]”: 7.92.
Next, “TATATATAATATTATACACACATATCTGCATAATAT [CACACA_site4202]”: 7.05; “GTACACATATAATATACACACAACAAATATGCACAT [CACACA_site1010]”: 10.6; “TTCTTGTTCCTGAAAGTGCATATAACAAAAATAACA [GTGCAC_site9635]”: 8.06.
The figure for “AGTGATTATTAATAATGTACATATCTATAAATATAT [XGTACX_site4734]” is 6.43; for “AATATAAATAAACACACACACATATATATATATATT [CACACA_site2906]” it is 6.78; for “TTTGTTTTATCTTATATGCACACGATAAAAAAAAAA [CACACA_site2673]” it is 9.69.
With “ATTTATATTACCCTTGCATGTAGGTGCAATTTTTTT [TGCATGCA_site757]”, the “gcPBM binding intensity (ln)” value turned out to be 10.5.
Consider “ATATTTGTATAAATTGCACACTTTATTTTTTTTAAG [CACACA_site1558]”, for which the “gcPBM binding intensity (ln)” value turned out to be 9.86.
Next, “TGTATTAAATTTTGAACACACAAAATAAAACATATA [CACACA_site1672]”: 6.54; “CAAACAATTAAACAAACACACATATACATGTATATA [CACACA_site2060]”: 6.54; “AGGATATAAAGTTGTGCATGTCAAGTGCACCGTATT [TGCATGCA_site451]”: 10.2.
On to “TTATAAAATGGGCAAACACACACAAAAAAAAGATAT [CACACA_site8476]”, for which the “gcPBM binding intensity (ln)” value was found to be 7.42.
For “GCAAGGTCCACACTGGTGCATTAAAAATAAAATATA [GTGCAC_site9956]”, the “gcPBM binding intensity (ln)” value amounted to 10.4.
Next, “AATATAACTTTTTGCACACTTAATTTTTTTTTTTAA [CACACA_site3365]”: 10.6; “TATGTGCACCCATATACACACACAAATACAATGATA [CACACA_site8295]”: 10.7.
Next, “ATTTCGTAATTTATATCACACACATATATATATAAT [CACACA_site9021]”: 6.84.
With “CAGATAAGATTTTGTGGTACTATTTATTAAATTAGA [XGTACX_site2644]”, the “gcPBM binding intensity (ln)” value was 6.06.
Next, “ATTTTTTAAAAAGTAACACACACTCTTATAAATAAC [CACACA_site7668]”: 6.7; “TGAATATTCATATGCACACAAATTAATATACATAAT [CACACA_site442]”: 10.3.
The figure for TCATAACAACTTTGTGTGCACATAAAACATGTATAT is 11; for “TTTATATTTTAAAAAATAATATTATGTATTTTTAAA [TGCATGCA_negctrl_site507]” it is 6.01.
The figure for “AATGTATTCTCTCATGCACACTTTCTTTAAGGGACC [CACACA_site5245]” is 8.87; for “ATAAAAATTTATATATGTACTTAATTTTTAATTTTT [XGTACX_site7482]” it is 5.98.
On to “ATTTCTCTATCGTAATGTACAAAAAAAAGGGAAAAG [XGTACX_site1335]”, for which the “gcPBM binding intensity (ln)” value is 6.48.
Take “TATAATATAATTAAAAGTACTTAAAAAAGAATGAAA [XGTACX_site1157]”: the “gcPBM binding intensity (ln)” value stood at 6.99.
Turning to “AATGTTAAACTATGATGTACGGTTAAAAATATAATT [XGTACX_site893]”, the “gcPBM binding intensity (ln)” value worked out at 6.43.
In the case of “TATATATGTATATGTGTGCACCTTATTTCTTTTATT [GTGCAC_site9513]”, the “gcPBM binding intensity (ln)” value was determined as 9.55.
For the sequence “TTTGTTAATTATAAATGTACATATTATATATATATA [XGTACX_site8870]”, the “gcPBM binding intensity (ln)” value is 8.42.
Take “ATATATATATATATTGCACACATATAAATATATATA [CACACA_site8167]”: the “gcPBM binding intensity (ln)” value was 10.9.
On to “AACAACAACTAATATGCACACATTTAAAAACAAAAT [CACACA_site2440]”, for which the “gcPBM binding intensity (ln)” value amounted to 9.7.
Turning to “ACATACAAGAATTAAACACACACAAAATATAAATTC [CACACA_site8985]”, the “gcPBM binding intensity (ln)” value came out at 6.8.
The figure for “TATATATATTAGTGTGCACACTTTTTATTTTTATCC [CACACA_site8506]” is 10.5.
Consider “TAAATTAAAAAAAAAAACAAAAAAAAAGCAACAAAA [CACACA_negctrl_site1318]”, for which the “gcPBM binding intensity (ln)” value came out at 6.62.
Next, “TTTTTTTTTTTTGGTGCATGCACATTTTGTTTTTTT [TGCATGCA_site570]”: 10; “ATATAATATATGTATACACACATATTATATAATATT [CACACA_site3699]”: 6.46; “TGTGCATAAATTTATGCACACATAAAAAAAAAAAAA [CACACA_site8954]”: 11.
In the case of “TGTTTGTAATTATGTATGCACTTTTTTGTATGTGTG [GTGCAC_site9668]”, the “gcPBM binding intensity (ln)” value is 7.52.
Next, “ATATTATATAAATACACACACACATGCATGCACATA [CACACA_site4236]”: 10.3.
The figure for “ATAAAATATATATGCACACACATATATATTTCATAC [CACACA_site3547]” is 10.2; for “AGCATTTTTCATTTTGCACACATGTTTTATGGGTAT [CACACA_site5839]” it is 10.5; for TTTTTAATTTTGTGGGTGCTTTCGTGTTATTATATA it is 7.23.
For “TTCAAAAAAGGAAAGTTGCACTTGATACGCTTATTA [GTGCAC_site9411]”, the “gcPBM binding intensity (ln)” value was 7.38.
Next, “ATTTTTTTTTGTGTATATAAATAAATAAATATATAT [GTGCAC_negctrl_site603]”: 6.47; “ATTCTATTATCCTTTGCACACAAAATAAATGAAAAA [CACACA_site3030]”: 9.63.
On to “ATTTATATGCACCATTGTACGTTTTATAAAGTTTGG [XGTACX_site3755]”, for which the “gcPBM binding intensity (ln)” value was found to be 10.5.
